These sequences were tested against RNF122 (assay: pooled miR-30 sensor sort-seq; sequence = guide strand). Conditions: shRNA.
Note: reference of the scale not given here.

Row | Sequence | sensor-assay potency score (higher = more potent)
1 | ATATCCGTATCGCTCACTCTGT | -0.868
2 | TATCCGTATCGCTCACTCTGTG | -0.565
3 | TATAATTGTAACTTCTTGGCAT | 0.823
4 | TAACTTCTTGGCATCACCTTTA | -0.252

These sequences were tested against RNF125 in the same assay as above. Conditions: shRNA.

Row | Sequence | sensor-assay potency score (higher = more potent)
5 | TATCTATGTACTTCTGACAAGT | -0.831
6 | TTCTTGTAGTGGTCCATACTTA | -0.891
7 | TAGACTGGTAGCAATACAGGAA | -0.258
8 | TAGTGGTCCATACTTATCTATG | -1.8
9 | TTATACTCTGATTTCATTCTTT | 0.204
10 | TTATCTATGTACTTCTGACAAG | -1.25
11 | TTGTTCTTTAGACTGGTAGCAA | -0.126
12 | TACTTATCTATGTACTTCTGAC | -0.698
13 | ATGTACTTCTGACAAGTCCGAA | -1.03
14 | ATACTTATCTATGTACTTCTGA | 0.546
15 | TGTACTTCTGACAAGTCCGAAT | -0.85
16 | TTGTTGTTCTTTAGACTGGTAG | -0.623

The sequences below were run against RNF14 in the same assay as above. Conditions: shRNA.

Row | Sequence | sensor-assay potency score (higher = more potent)
17 | TTTGAGTTCTTCTCTAGCCACT | -1.03
18 | TCTAAATTCATCTCCATCGTAA | 0.0572
19 | TTTCTGAGAACCAATCTTGAGC | -0.733
20 | AATATCGTCGTCAACATCCACA | -1.06
21 | TATCTTGAAATTCTGTGGCAAA | -1.02
22 | TCATCTTGTTACATCCGTCTAA | 0.00357
23 | TTTATTAGCCTCATCCGCTTGC | 0.884
24 | TATCGTCGTCAACATCCACAGC | -0.981
25 | ATGTCATCTTGTTACATCCGTC | -0.926
26 | TAAAACATGGTGAACCAGGGTC | 0.147
27 | TTCTTCTCTAGCCACTCCTTAC | -0.95
28 | TTACTTTGTGTACTTGACGGAA | -0.835

The sequences below were run against RNF157 in the same assay as above. Conditions: shRNA.

Row | Sequence | sensor-assay potency score (higher = more potent)
29 | TTGAGTTTGAGTCCCTGACTGC | -0.461
30 | TTGTCTTTGGGAATGTAGCTGG | 0.177
31 | TTTCGGATATTGACCAGGCTTC | -1.09
32 | TTCCTCAGCACATTTGACGAGC | -0.263
33 | TTCCTCTTCATGCAGCACGGAA | -1.64
34 | TACTTGTTTCTGTTTGAGGGGC | 0.142
35 | TAAGGAAACACAACTGGTCTGT | 0.685
36 | TTCAATTCCATAGATCTCCTGA | 0.823
37 | TTGAGTCAAACTTCTCTCCTCC | 0.532
38 | TACCATTCTGGAACTCTTCCGT | 0.188
39 | TTGTACTGCACAGTCTCCGACT | -0.593
40 | TTGAGTCCCTGACTGCTGCTGT | 0.522
